Test systems include NCI-H23 lung; NCI-H226 lung; NCI-H322M lung; HOP-62 NSCLC; NCI-H460 lung; HOP-92 NSCLC; NCI-H522 lung; A549/ATCC NSCLC; 786-0 renal; COLO 205 colon.
What all share (assay): NCI-60 one-dose screen, 48 h (100 = growth as untreated, 0 = no growth, -100 = all killed)
Common to all, as to details: 10 µM unless noted

Compounds without any hit were thinned out: in the full panel of roughly 83,000, 20% have a hit.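 Treatment: one concentration, 48 hours, 96-well format. Scoring: percent growth, with anything below 10 considered active.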 A number with no mark means an inactive call. Calls of active or inactive are those of the source.

Turning to `COc1ccc(C2CC(=O)Nc3c2c(C)nn3-c2nc3ccccc3[nH]2)cc1OC` (stereo not given), the growth was 48.7% with NCI-H23 lung; 58.7% with NCI-H226 lung; 75.9% with NCI-H322M lung; 67.8% in the experiment on HOP-62 NSCLC; 63.7% in the experiment on NCI-H460 lung; 89.3% in the experiment with HOP-92 NSCLC. Moreover, the growth is 98.2% in the experiment with NCI-H522 lung, 61.1% with A549/ATCC NSCLC, 87.5% in the experiment on 786-0 renal and 106% in the experiment with COLO 205 colon.
Consider `Nc1c(C(=O)c2ccc(F)cc2)sc2nc3c(cc12)CCCC3`, for which the growth is 77.9% in the experiment on NCI-H23 lung; 85.4% in the experiment on NCI-H226 lung; 81.3% in the experiment with NCI-H322M lung; 91.1% in the experiment with HOP-62 NSCLC; 90.3% in the experiment with NCI-H460 lung; 61.3% in the experiment with HOP-92 NSCLC. Further, the growth in the experiment with NCI-H522 lung was -2.9% (active); with A549/ATCC NSCLC it was 70.9%; in the experiment on 786-0 renal it was 85.3%; in the experiment with COLO 205 colon, 84.8%.
Consider `O=C(CN1CCN(c2cc3c(cc2F)c(=O)c(C(=O)O)cn3C2CC2)CC1)Nc1ccc(C(=O)/C=C/c2ccc(Cl)cc2)cc1`, for which the growth with NCI-H23 lung is 105%; in the experiment on NCI-H226 lung, 92.5%; with NCI-H322M lung, 111%; with HOP-62 NSCLC, 107%; in the experiment with NCI-H460 lung, 112%; with HOP-92 NSCLC it was 95.8%. In addition, the growth is 47.7% in the experiment with NCI-H522 lung, 97.6% in the experiment with A549/ATCC NSCLC, 88.9% in the experiment on 786-0 renal and 112% in the experiment with COLO 205 colon.
For the molecule `COc1ccc(/C=C/C(=O)c2ccc(NC(=O)CN3CCN(c4cc5c(cc4F)c(=O)c(C(=O)O)cn5C4CC4)CC3)cc2)cc1`, the growth in the experiment on NCI-H23 lung was 99.6%; in the experiment with NCI-H226 lung, 94.8%; in the experiment with NCI-H322M lung, 96.1%; in the experiment on HOP-62 NSCLC, 98.2%; in the experiment with NCI-H460 lung it was 112%; in the experiment on HOP-92 NSCLC, 90.6%. The growth with NCI-H522 lung is 111%; in the experiment on A549/ATCC NSCLC it was 96.8%; in the experiment on 786-0 renal it was 89.8%; in the experiment with COLO 205 colon, 120%.
`CCN(CC)CCCC(C)N=c1cc(Nc2cc(=NC(C)CCCN(CC)CC)c3cc(OC)ccc3o2)oc2ccc(OC)cc12` (stereo not given): the growth in the experiment on NCI-H23 lung was -43.3% (active); in the experiment with NCI-H226 lung, 2.33% (active); in the experiment with NCI-H322M lung, -38.4% (active); with HOP-62 NSCLC it was -41.6% (active); in the experiment on NCI-H460 lung it was -38.7% (active); in the experiment with HOP-92 NSCLC, -29.9% (active). The growth in the experiment with NCI-H522 lung is -78.6% (active); in the experiment on A549/ATCC NSCLC, -48.6% (active); with 786-0 renal it was -7.34% (active); with COLO 205 colon, -96.2% (active).
Consider `COc1ccc(OC)c(-c2ccc(-c3ccccc3N)c3[nH]c4ccccc4c23)c1`, for which the growth is 74.5% with NCI-H23 lung; 75.2% in the experiment with NCI-H226 lung; 90.1% in the experiment on NCI-H322M lung; 80.9% in the experiment with HOP-62 NSCLC; 92.3% in the experiment with NCI-H460 lung; 80.8% in the experiment with HOP-92 NSCLC. Besides, the growth was 56.9% in the experiment with NCI-H522 lung, 68.7% in the experiment with A549/ATCC NSCLC, 83.6% in the experiment with 786-0 renal and 87.5% in the experiment on COLO 205 colon.
As to `Cc1nc2sccn2c1-c1csc(Nc2ccccc2Cl)n1`, the growth in the experiment on NCI-H23 lung is 38.2%; in the experiment with NCI-H226 lung, 57.7%; in the experiment with NCI-H322M lung it was 64.4%; in the experiment with HOP-62 NSCLC, 54.2%; in the experiment on NCI-H460 lung, 35.3%; in the experiment with HOP-92 NSCLC it was 60.9%. Moreover, the growth in the experiment on NCI-H522 lung is 41.9%; in the experiment on A549/ATCC NSCLC, 34.4%; in the experiment with 786-0 renal it was 55.3%; in the experiment with COLO 205 colon, 41.6%.
For the molecule `C=C1C(=O)O[C@H]2[C@H]1CC/C(COC(=O)NCc1cc(OC)c(OC)c(OC)c1)=C\CC[C@@]1(C)O[C@@H]21`, the growth in the experiment with NCI-H23 lung is 86.8%; with NCI-H226 lung, 76.2%; in the experiment with NCI-H322M lung, 99.5%; with HOP-62 NSCLC it was 80.4%; with NCI-H460 lung, 94%; in the experiment with HOP-92 NSCLC, 72.4%. For the same molecule, the growth with NCI-H522 lung was -42.6% (active); in the experiment with A549/ATCC NSCLC, 88.1%; in the experiment with 786-0 renal it was 40.3%; with COLO 205 colon, 17.6%.
Take `COc1cc2nc(N3CCC[C@@H](NC4=CC(=O)c5ccccc5C4=O)C3)nc(N)c2cc1OC`: the growth in the experiment on NCI-H23 lung was 87.2%; with NCI-H226 lung, 113%; in the experiment with NCI-H322M lung, -65.3% (active); with HOP-62 NSCLC, 94.5%; in the experiment with NCI-H460 lung it was -72.9% (active); with HOP-92 NSCLC, 84.8%. For the same molecule, the growth with NCI-H522 lung is 94.3%; with A549/ATCC NSCLC it was -74.6% (active); in the experiment on 786-0 renal, 94.7%; with COLO 205 colon, -71.8% (active).
Turning to `CN(C)c1ncc(-c2ccc(C(F)(F)F)cc2)c(NC2CCCCCC2)n1`, the growth in the experiment with NCI-H23 lung is 58.5%; in the experiment on NCI-H226 lung, 61.9%; in the experiment on NCI-H322M lung it was 95.4%; in the experiment with HOP-62 NSCLC, 88.2%; with NCI-H460 lung, 55.4%; in the experiment on HOP-92 NSCLC, -1.97% (active). The growth in the experiment with NCI-H522 lung was 43.6%; in the experiment with A549/ATCC NSCLC, 57.5%; with 786-0 renal it was 67.2%; in the experiment with COLO 205 colon it was 50%.
Consider `COc1ccc(-n2c(C)cc(-c3ccccc3)c2C)cc1`, for which the growth in the experiment with NCI-H23 lung was 33.9%; with NCI-H226 lung it was 57.3%; with NCI-H322M lung it was 93.5%; in the experiment on HOP-62 NSCLC, 82.4%; in the experiment with NCI-H460 lung, 46.8%; in the experiment on HOP-92 NSCLC it was 24.6%. Further, the growth in the experiment on NCI-H522 lung is 29.5%; in the experiment with A549/ATCC NSCLC, 40.7%; in the experiment on 786-0 renal, 35%; in the experiment on COLO 205 colon, 39.4%.
With `CCCCCCOc1ccc(C2(Cl)c3ccccc3N(C)c3ccccc32)cc1`, the growth with NCI-H23 lung is 24.5%; in the experiment on NCI-H226 lung, 29.5%; in the experiment with NCI-H322M lung it was 57.1%; in the experiment with HOP-62 NSCLC, 82.4%; with NCI-H460 lung, -25.7% (active); in the experiment with HOP-92 NSCLC it was 83.1%. In addition, the growth is 55.4% with NCI-H522 lung, 47.1% with A549/ATCC NSCLC, 47.2% in the experiment on 786-0 renal and 61.7% with COLO 205 colon.
In the case of `Nc1nc(-c2ccccc2)cs1`, the growth in the experiment with NCI-H23 lung is 111%; in the experiment on NCI-H226 lung, 93.3%; with NCI-H322M lung it was 109%; in the experiment on HOP-62 NSCLC, 97%; in the experiment with NCI-H460 lung it was 109%; in the experiment on HOP-92 NSCLC, 101%. The growth in the experiment on NCI-H522 lung was 102%; in the experiment on A549/ATCC NSCLC, 95.6%; with 786-0 renal, 105%; in the experiment with COLO 205 colon, 108%.

The values above are taken from PubChem BioAssay (NCI).
